Data on twelve compounds can be found in PubChem BioAssay (NCI).

This experiment concerns MDA-MB-468 breast. The experiment in a line: NCI-60 one-dose screen, 48 h (100 = growth as untreated, 0 = no growth, -100 = all killed). Particulars: 10 µM unless noted.

Molecules are shown by their SMILES. “And” between values parts separate entries of the source, which are not always exact repeats. Equal values may be shown once. The panel holds about 83,000 compounds, 20% with a hit somewhere; the sample as a whole holds those more often.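 Negative percent growth values reflect cell death: -40 means 40% of the cells present at the start died, and -100 means all died.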 Values without a mark were called inactive. The source made the active and inactive calls. The calls were made as follows: active = growth percent below 10; inactive = the rest.

`COc1cc(C2C(C(=O)OCc3ccccc3)=C(C)NC(C)=C2C(=O)OCc2ccccc2)cc(OC)c1OC`: the growth is 11.6%.

With `Cc1nnc(-n2c(O)cc(=O)n(-c3ccccc3)c2=S)nc1/C=C/c1ccc(N(C)C)cc1`, the growth is 25.8%. For the compound `Cn1nccc1Nc1nccc(-c2ccn([C@H](CO)c3ccc(Cl)c(F)c3)c(=O)c2)n1`, the growth was 129%.

Consider `COC(=O)[C@H](Cc1cn(C)cn1)NC(=O)[C@H](C)NC(=O)Nc1cc(C(F)(F)F)cc(C(F)(F)F)c1`, for which the growth is -82.8% [100 µM] (active). On to `O=C(O)/C=C/C(=O)c1ccc(Cl)cc1`, for which the growth was 124%.

For the compound `C#Cc1ccc(-n2c(/C=C/c3cc(OC)c(OC)c(OC)c3)nc3ncccc3c2=O)cc1`, the growth is 3.92% (active).

Consider `CC(=O)Nc1ccccc1-c1nc2ccccc2s1`, for which the growth is 93%. On to `CCc1ccc(C(c2ccc(CC)cc2)C(Cl)(Cl)CCl)cc1`, for which the growth was 95.8%. As for `CCC(=O)c1ccc(O)c(OC)c1`, the growth was 103%. As to `COc1cc(-c2ccc(N=Nc3c(O)c(C(=O)Nc4ccccc4OC)cc4ccccc34)c(OC)c2)ccc1N=Nc1c(O)c(C(=O)Nc2ccccc2OC)cc2ccccc12`, the growth was 95%.

With `O=C(O)C(Cc1ccc(OS(=O)(=O)Cc2ccccc2)cc1)NS(=O)(=O)Cc1ccccc1` (configuration not stated), the growth was 105% and 117%. For `C=C(C)[C@@H]1CC[C@]2(C(=O)NC3CCCCC3)CC[C@]3(C)[C@H](CC[C@@H]4[C@@]5(C)CC[C@H](N)C(C)(C)[C@@H]5CC[C@]43C)[C@@H]12`, the growth was 103%.
